From PubChem
MITF act – increases MITF-driven TRPM1 promoter luciferase signal | activation, % at 12.5 µM | SK-MEL-5 TRPM1-promoter luciferase, 24 h; % of positive control, neutral wells = 0 | AID 588334 | 300,000 compounds, 0.75% hits;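 active = mean activation of at least 80% with every replicate also reaching 80%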;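 note: 0% = neutral control wells and 100% = parthenolide positive control wells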
PHOSPHO1 block – inhibitors of human PHOSPHO1 phosphatase; 290,000 compounds, 1.1% hits; Q8TCT1; inhibition, % at 13.3 µM; AID 1565; recombinant PHOSPHO1, absorbance phosphatase assay; in the data active = inhibition above about 60%
A3G deaminase – inhibitors of human APOBEC3G DNA deaminase; recombinant A3G, ssDNA deamination FAM/TAMRA fluorescence; Q9HC16; inhibition, % at 20 µM; 330,000 compounds, 0.28% hits; AID 493012;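 active = inhibition of at least 40% at 20 µM, with no more than 30% in the related APOBEC3A deaminase screen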;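 note: plate controls were DMSO wells with A3G for no effect and wells lacking A3G enzyme for full effect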
Target sequence (Q9HC16 whole entry, looked up): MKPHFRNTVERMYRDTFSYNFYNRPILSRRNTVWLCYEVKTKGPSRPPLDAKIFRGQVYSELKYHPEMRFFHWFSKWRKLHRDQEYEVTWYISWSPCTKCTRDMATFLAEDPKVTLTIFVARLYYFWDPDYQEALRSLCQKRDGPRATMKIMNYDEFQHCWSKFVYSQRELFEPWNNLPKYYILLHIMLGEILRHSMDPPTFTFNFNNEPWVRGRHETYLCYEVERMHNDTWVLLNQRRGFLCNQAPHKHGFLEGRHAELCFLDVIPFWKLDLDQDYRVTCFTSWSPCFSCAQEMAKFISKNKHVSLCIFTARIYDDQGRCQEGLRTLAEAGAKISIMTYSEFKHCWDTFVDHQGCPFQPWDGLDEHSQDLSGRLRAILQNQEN
Wnt act – activators of Wnt/beta-catenin signaling. 300,000 compounds, 1.2% hits. Wnt/beta-catenin reporter cell assay, activator, plate reader. activation, % at 9.35 µM; in the data active = activation above about 30%, passing the limit was not always enough;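 note: 0% = neutral control wells and 100% = positive control wells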
A3A deaminase – blocks human APOBEC3A ssDNA deamination | P31941 | recombinant A3A, FAM/TAMRA ssDNA deamination fluorescence | AID 493011 | inhibition, % at 20 µM | 330,000 compounds, 0.41% hits;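 active = at least 40% inhibition at 20 µM here, with at most 30% in a related deaminase screen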;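 note: plate controls were A3A with DMSO for no effect and wells lacking A3A enzyme for full effect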
Target sequence (P31941 whole entry, looked up): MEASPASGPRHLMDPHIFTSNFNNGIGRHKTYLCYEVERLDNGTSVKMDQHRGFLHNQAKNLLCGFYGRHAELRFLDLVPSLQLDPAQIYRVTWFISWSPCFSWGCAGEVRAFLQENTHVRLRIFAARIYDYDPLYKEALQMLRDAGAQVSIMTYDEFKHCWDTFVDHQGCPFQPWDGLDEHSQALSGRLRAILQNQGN
esBAF inh – blocks esBAF chromatin remodeling in mouse ES cells; Bmi1-luciferase knock-in reporter, 24 h; 100% = twice the neutral-well signal; 350,000 compounds, 2% hits; reporter increase, % at 12.5 µM; in the data active = activation above about 40%;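 note: 0% = median of the plate's neutral control wells and 100% = double that signal; a rise in the Bmi1 reporter signal indicates esBAF inhibition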
A3A conf – confirmation of human APOBEC3A DNA deaminase inhibitors. inhibition, % at 20 µM. recombinant A3A, ssDNA deaminase UDG fluorescence assay. shares compounds with A3A deaminase. AID 493151. 1,400 compounds, 63% hits;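 active = inhibition reaching a set limit, 80% of the first screen's cutoff, at 20 µM in any replicate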;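 note: plate controls were DMSO wells with A3A for no effect and wells lacking A3A enzyme for full effect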
UDG A3A counter – inhibits UDG, flagging false APOBEC3A inhibitors; shares compounds with A3A deaminase; UDG counterscreen, FAM/TAMRA uracil oligo fluorescence; inhibition, % at 20 µM; 1,000 tested, under 10 active; AID 504714; call rule not given here
* = called active by the depositor; ? = inconclusive; nt = not tested or not shown. Sampled rows, rich in hits. Any-hit rate of the full collection: about 3.6%.

SMILES | MITF act | PHOSPHO1 block | A3G deaminase | Wnt act | A3A deaminase | esBAF inh | A3A conf | UDG A3A counter
COc1ccc(N2CCN(C(=O)COc3ccc4ccccc4c3)CC2)cc1 | -10 | 28 | -2 | nt | 46* | nt | 2 | -2
CC(=O)Nc1nnc(SCC(=O)NCCOc2ccccc2)s1 | 2 | -12 | 26 | nt | 57* | -6 | 63* | -2
O=C(C[C@@H]1C[C@H]2c3cc(NC(=O)C4CCOCC4)ccc3O[C@H]2[C@@H](CO)O1)NCCc1ccccc1 | nt | nt | nt | nt | nt | -1 | nt | nt
Cc1ccc(S(=O)(=O)N2CCOCC2)cc1NC(=O)c1cc2ccccc2oc1=O | 8 | nt | -8 | 1 | -2 | 3 | nt | nt
O=C(COC(=O)c1nc(Cl)c(Cl)c(Cl)c1Cl)c1ccc[nH]1 | -17 | nt | 13 | 8 | 45* | -3 | 4 | nt
CC(C)(C)C(=O)N1CCN(c2nc3ccc(Cl)cc3s2)CC1 | 43 | 29 | -9 | 16 | -4 | ? | nt | nt
CCN1C(=NCc2ccc(OC)cc2)N[C@@H](c2ccccc2)C(C(=O)OC)=C1C | 10 | -36 | 12 | 0 | 92* | -8 | 66* | -3
COc1ccc(CNC(=O)c2cc(-c3cccs3)on2)cc1 | 10 | 8 | -9 | 1 | 2 | 7 | nt | nt
CC(C)N1CC(O)=C(c2ccccc2)C1=N | -3 | 7 | -3 | 0 | 74* | 4 | -1 | 4
CCOC(=O)C1CCCN(C(=O)C2CCN(S(=O)(=O)c3cccs3)CC2)C1 (stereo not drawn) | -3 | -3 | -7 | nt | -4 | -5 | nt | nt
O=C(N/N=C/c1ccc2c(c1)OCO2)c1ccc2c(c1)OCCO2 | 44 | 2 | -10 | 17 | 6 | nt | nt | nt
C=CC#CC1(O)CC(C)[N+](C)(C)CC1C (stereo not drawn) | 0 | -144 | 28 | 0 | 56* | nt | 71* | -1
C/C=C/c1cnc2c(c1)C(=O)N([C@H](C)CO)C[C@@H](C)[C@@H](CN(C)C(=O)NCCC)O2 | nt | nt | nt | nt | nt | 0 | nt | nt
CC[N+](CC)(CC)CCOc1ccc(/C=C/c2ccccc2)cc1 | -10 | nt | 11 | -6 | 49* | -10 | 76* | -2
CO[C@H]1CC[C@@H]2CCOc3c(C#N)cccc3C(=O)N(C)C[C@H](OC)[C@@H](C)C(=O)N(C)C[C@H]1O2 | nt | nt | nt | nt | nt | -3 | nt | nt
CN1CCN(CC(=O)Nc2sc3c(c2C(=O)Nc2ccccc2)CCCC3)CC1 | 21 | 3 | 6 | -1 | 57* | -2 | 43* | -2
C[N+]1(CCOC(=O)C2(c3ccccc3)CCCC2)CCCCC1 | 7 | -12 | 23 | 0 | 64* | nt | 63* | -3
CS/C(N)=N/N=C/c1c(O)ccc2ccccc12 | 69 | 68* | 23 | ? | 58* | nt | 27 | nt
CC(=O)Nc1ccc(C(=O)N/C(=C/c2ccccc2)C(=O)Nc2cccc(C(=O)O)c2)cc1 | 10 | 45 | -5 | 5 | 1 | 17 | nt | nt
CCn1c(C)[n+](Cc2ccccc2)c2ccc(C(=O)OC)cc21 | 1 | -11 | 15 | -3 | 53* | nt | 71* | 3
Cc1ccccc1S(=O)(=O)N[C@H]1CC[C@H](CCn2cc(-c3ccccc3)nn2)O[C@@H]1CO | nt | nt | nt | nt | nt | -5 | nt | nt
CO[C@H]1CN(C)C(=O)c2cc(NC(=O)C3CC3)ccc2OC[C@@H](C)N(CC2CCCC2)C[C@H]1C | nt | nt | nt | nt | nt | 3 | nt | nt
CCC(=O)Nc1ccc2c(c1)C(=O)N(C)[C@H]1CC[C@H](CC(=O)NCc3ccc(OC)cc3)O[C@H]1CO2 | nt | nt | nt | nt | nt | -2 | nt | nt
Cc1ccnc(NS(=O)(=O)c2ccc(NC(=O)Cc3cccs3)cc2)n1 | 4 | 4 | 30 | nt | 54* | -6 | 61* | -4
CN(C(=O)COC(=O)CSc1cc(Cl)ccc1Cl)c1c(N)n(Cc2ccccc2)c(=O)[nH]c1=O | -2 | nt | 8 | -2 | 41* | -3 | -1 | nt
SMILES | MITF act | PHOSPHO1 block | A3G deaminase | Wnt act | A3A deaminase | esBAF inh | A3A conf | UDG A3A counter
O=C(N/N=C/c1cccc2ccccc12)c1ccccc1Cl | nt | 15 | nt | 4 | nt | 13 | nt | nt
COC(=O)/C=C1/S/C(=N/NC(=O)c2ccccc2C)NC1=O | 5 | 20 | -7 | 0 | 53* | 7 | 2 | -2
Cc1cc(C)n2c(SCC(=O)Nc3cc(S(=O)(=O)N(C)C)ccc3C)nnc2n1 | -5 | nt | 3 | -3 | 40* | nt | 23 | nt
C[C@H](CO)N1C[C@H](C)[C@H](CN(C)CC2CCCCC2)Oc2c(NC(=O)Nc3ccc(C(F)(F)F)cc3)cccc2C1=O | nt | nt | nt | nt | nt | 0 | nt | nt
C[n+]1cc(C(=O)N2CCCCC2)ccc1/C=C/c1c[nH]c2ccccc12 | -12 | 21 | 14 | -2 | 75* | nt | 73* | 7
Nc1ccc(-c2ccc(N)c(C(=O)O)c2)cc1C(=O)O | 8 | 25 | 12 | 6 | 48* | 2 | 37* | 1
CCOC(=O)c1ccc2c(c1)N(C)C(=O)c1ccccc1S2 | -1 | -16 | 13 | nt | 57* | -7 | 82* | -3
Cc1cccc2cc(=O)[nH]c(C)c12 | 2 | -30 | 18 | nt | 40* | 2 | 7 | nt
C[C@@H]1CN([C@@H](C)CO)C(=O)c2cccc(NC(=O)c3ccc(-c4nccs4)cc3)c2O[C@@H]1CN(C)CC1CCCCC1 | nt | nt | nt | nt | nt | 2 | nt | nt
Cc1ccc(C)c(OCCC(=O)OCC(=O)N2c3ccccc3NC(=O)C2(C)C)c1 | -2 | nt | 20 | -2 | 52* | 1 | 56* | 3
C[C@H](CO)N1C[C@H](C)[C@H](CN(C)C)OCCCC[C@H](C)Oc2ccc(NC(=O)Nc3ccc(F)cc3)cc2C1=O | nt | nt | nt | nt | nt | -3 | nt | nt
COCC(=O)N(C)C[C@@H]1Oc2cc(C3=CCCCC3)ccc2S(=O)(=O)N([C@@H](C)CO)C[C@H]1C | nt | nt | nt | nt | nt | -2 | nt | nt
Cc1cc(/C=C(/C#N)c2nc3ccccc3[nH]2)c(C)n1-c1cc(C(=O)O)cc(C(=O)O)c1 | -9 | 17 | 22 | -1 | 49* | nt | 41* | -4
Cc1ccc(S(=O)(=O)Cc2ccc(C(=O)N3CCc4ccccc4C3)o2)cc1 | -8 | 11 | 11 | -5 | 41* | 3 | 34* | -3
O=C(Nc1ccc(-c2cn3ccsc3n2)cc1)C1CC1 | 58 | 88* | -2 | 42* | 77* | 38 | 10 | -1
CC(=O)N(C)C[C@@H]1Oc2ncc(-c3cccc(F)c3)cc2C(=O)N([C@@H](C)CO)C[C@H]1C | nt | nt | nt | nt | nt | -1 | nt | nt
O=C(N[C@H](C(=O)N1CCC[C@H]1C(=O)NC1CCCC1)C1CCCCC1)c1ccc(Cl)cc1Cl | nt | nt | nt | -6 | nt | nt | nt | nt
